Here are results for 35 compounds from PubChem BioAssay (NCI).

Structures are written as SMILES. About 79,000 compounds went through this panel and 15% of them were active in at least one assay; those are over-represented in the sample as a whole. Values without a mark were called inactive. Rule as the data show it: active = growth inhibition above about 70%; inactive = the rest.

The first test is described as follows: NCI Yeast Anticancer Drug Screen. Data for the bub3 strain (AID 167). Particulars: S. cerevisiae bub3 mutant strain, at 1.2 µM, hits give high values. In outline:
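Mutant yeast screening strain plus compound; vehicle-treated cultures serve as the 0% inhibition reference.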
As to `CN(C)CC(CN(C)C)C(=O)/C=C/c1ccc(Cl)cc1Cl`, the growth inhibition is -3%.
On the same count and under the same terms, under `c1ccc2c(c1)ccn2CCc1c[nH]c2ccccc12` stands 15%; under `Cc1ccccc1NC(=O)c1c(C)oc2c1C(=O)c1ccccc1C2=O`, -57%.
Regarding `CC(C)OC(=O)NNc1c(Cl)cc(Cl)cc1Cl`, the growth inhibition was 26%.
As to `COc1ccc2nc3cccc([N+](=O)[O-])c3c(NCCNCCO)c2c1`, the growth inhibition was -11%.
Still for that read-out and setting: the result for `COc1ccc2c(c1)CCCC(Br)C2=O` (stereo not given) reads -7%; that for `CCC(OC(C)=O)C1CC(C(C)C)CCC1C` (stereo not given), -2%; that for `O=S(=O)(c1cccc(C(F)(F)F)c1)N1c2ccccc2-n2cccc2C1c1cccnc1` (stereo not given), -27%.
On to `c1ccc(-c2cc(C3CO3)c3ccccc3n2)cc1` (stereo not given), for which the growth inhibition is 2%.
On the same count and under the same terms, the result for `COc1ccc(/C=C2\SC(=S)N(/C=C3\C(=O)N(c4ccccc4)N=C3C)C2=O)cc1OC` reads -2%.
On the same count and under the same terms, the result for `CC1=CC(=C(c2ccc(N)c(C)c2)c2ccc(N)c(C)c2)C=CC1=N` reads 12%.
For the compound `CC(/C=C/c1ccc([N+](=O)[O-])o1)=N/N1CC(CN2CCOCC2)OC1=O` (stereo not given), the growth inhibition was -6%.
The same measure, in the same setting: under `C=CC(C)(C)N1C(=O)C(C(C)=O)=C(O)C1Cc1c[nH]c2ccccc12` (stereo not given) stands -3%.
On the same count and under the same terms, the result for `O=C1c2cccc3cccc(c23)C(=O)N1CCNCCN1C(=O)c2cccc3cccc(c23)C1=O` reads 0%.
As for `Cc1ccc([N+](=O)[O-])c2c(NCCC[N+](C)(C)[O-])c3ccccc3nc12`, the growth inhibition is -11%.
In the case of `COC(=O)C(Cc1c[nH]c2ccccc12)N1CN(C)c2ccccc2C1=O` (stereo not given), the growth inhibition is -6%.
In the case of `O=C(/N=N/C(=O)Oc1ccccc1)Oc1ccccc1`, the growth inhibition is -25%.
Same read-out and setting: the result for `COc1cc([C@@H]2c3cc4c(cc3[C@@H](NC(=O)NO)[C@H]3COC(=O)[C@H]23)OCO4)cc(OC)c1O` reads -3%; that for `CC1(C)CC(=O)C(/C=N/c2nc(-c3ccc(Br)cc3)cs2)=C(O)C1`, 3%.
The same measure, in the same setting: the result for `CCOC(=O)/C(=C/c1cccc(Cl)c1)N(CC)CC` reads 30%; that for `CC(C)OC(=O)NNc1cccc(Cl)c1`, 3%.
The same measure, in the same setting: the result for `CCC(=O)C1=C(O)c2cc(OC)ccc2CC1C(=O)OC` (stereo not given) reads -7%.
For `O=S(=O)(NC1CCCC(c2ccccc2)C1)c1ccccc1` (stereo not given), the growth inhibition is 1%.
Same read-out and setting: under `COc1ccc2nc3cccc([N+](=O)[O-])c3c(NCCCCCC(=O)O)c2c1` stands -11%.
The same measure, in the same setting: under `CCO/C=C1\SC(=S)N(c2ccc(OCC)cc2)C1=O` stands -7%.
Same read-out and setting: the result for `COc1cc(OC)c(CSCC(NC(=O)OCC2c3ccccc3-c3ccccc32)C(=O)O)c(OC)c1` (stereo not given) reads 0%.
As to `COC(=O)c1ccccc1N=NNc1cccc(SC)c1`, the growth inhibition was 12%.
On the same count and under the same terms, the result for `CC1=NN(C(=O)c2ccccc2O)C(=O)/C1=C/c1ccco1` reads 40%; that for `COc1ccccc1NC(=O)c1ccc(Cl)cc1`, -5%; that for `CC(C)=CCC/C(C)=C/CN1C(=O)C=CC1=O`, 10%.
As for `O=C1CSC(c2ccccc2)N1c1ccc(-c2ccc(-n3c(-c4ccccc4)nc4ccccc4c3=O)cc2)cc1` (stereo not given), the growth inhibition is 2%.
Still for that read-out and setting: under `N#CC1OB(O)c2ccccc21` (stereo not given) stands -11%; under `O=C(NCCNCCNC(=O)c1cc(-c2ccccc2)nc2ccccc12)c1cc(-c2ccccc2)nc2ccccc12`, -2%.
The same measure, in the same setting: under `Brc1ccc(B2Nc3ccccc3N2)cc1` stands 9%.
On the same count and under the same terms, the result for `CCOP(=O)(OCC)/C(C#N)=C/c1cccc(Oc2ccccc2)c1` reads -11%.

The test is the same for the next values; noted with them: S. cerevisiae bub3 mutant strain, at 3.7 µM, hits give high values.
Regarding `CN(C)CC(CN(C)C)C(=O)/C=C/c1ccc(Cl)cc1Cl`, the growth inhibition is -4%.
Same read-out and setting: under `c1ccc2c(c1)ccn2CCc1c[nH]c2ccccc12` stands 18%; under `Cc1ccccc1NC(=O)c1c(C)oc2c1C(=O)c1ccccc1C2=O`, -36%.
On the same count and under the same terms, under `CC(C)OC(=O)NNc1c(Cl)cc(Cl)cc1Cl` stands 38%; under `COc1ccc2nc3cccc([N+](=O)[O-])c3c(NCCNCCO)c2c1`, -17%; under `COc1ccc2c(c1)CCCC(Br)C2=O` (stereo not given), -10%.
The same measure, in the same setting: the result for `CCC(OC(C)=O)C1CC(C(C)C)CCC1C` (stereo not given) reads -1%; that for `O=S(=O)(c1cccc(C(F)(F)F)c1)N1c2ccccc2-n2cccc2C1c1cccnc1` (stereo not given), 1%; that for `c1ccc(-c2cc(C3CO3)c3ccccc3n2)cc1` (stereo not given), -1%.
On to `COc1ccc(/C=C2\SC(=S)N(/C=C3\C(=O)N(c4ccccc4)N=C3C)C2=O)cc1OC`, for which the growth inhibition is 0%.
Take `CC1=CC(=C(c2ccc(N)c(C)c2)c2ccc(N)c(C)c2)C=CC1=N`: the growth inhibition was 26%.
The same measure, in the same setting: under `CC(/C=C/c1ccc([N+](=O)[O-])o1)=N/N1CC(CN2CCOCC2)OC1=O` (stereo not given) stands -3%.
As for `C=CC(C)(C)N1C(=O)C(C(C)=O)=C(O)C1Cc1c[nH]c2ccccc12` (stereo not given), the growth inhibition was -2%.
The same measure, in the same setting: the result for `O=C1c2cccc3cccc(c23)C(=O)N1CCNCCN1C(=O)c2cccc3cccc(c23)C1=O` reads 1%.
On the same count and under the same terms, the result for `Cc1ccc([N+](=O)[O-])c2c(NCCC[N+](C)(C)[O-])c3ccccc3nc12` reads -4%.
On the same count and under the same terms, the result for `COC(=O)C(Cc1c[nH]c2ccccc12)N1CN(C)c2ccccc2C1=O` (stereo not given) reads -1%; that for `O=C(/N=N/C(=O)Oc1ccccc1)Oc1ccccc1`, -29%; that for `COc1cc([C@@H]2c3cc4c(cc3[C@@H](NC(=O)NO)[C@H]3COC(=O)[C@H]23)OCO4)cc(OC)c1O`, -3%.
As for `CC1(C)CC(=O)C(/C=N/c2nc(-c3ccc(Br)cc3)cs2)=C(O)C1`, the growth inhibition is 3%.
The same measure, in the same setting: the result for `CCOC(=O)/C(=C/c1cccc(Cl)c1)N(CC)CC` reads 18%; that for `CC(C)OC(=O)NNc1cccc(Cl)c1`, 44%.
Take `CCC(=O)C1=C(O)c2cc(OC)ccc2CC1C(=O)OC` (stereo not given): the growth inhibition is -8%.
On the same count and under the same terms, the result for `O=S(=O)(NC1CCCC(c2ccccc2)C1)c1ccccc1` (stereo not given) reads -1%.
For the compound `COc1ccc2nc3cccc([N+](=O)[O-])c3c(NCCCCCC(=O)O)c2c1`, the growth inhibition is 34%.
The same measure, in the same setting: under `CCO/C=C1\SC(=S)N(c2ccc(OCC)cc2)C1=O` stands -4%; under `COc1cc(OC)c(CSCC(NC(=O)OCC2c3ccccc3-c3ccccc32)C(=O)O)c(OC)c1` (stereo not given), 10%.
With `COC(=O)c1ccccc1N=NNc1cccc(SC)c1`, the growth inhibition is 6%.
Still for that read-out and setting: the result for `CC1=NN(C(=O)c2ccccc2O)C(=O)/C1=C/c1ccco1` reads 52%; that for `COc1ccccc1NC(=O)c1ccc(Cl)cc1`, -5%; that for `CC(C)=CCC/C(C)=C/CN1C(=O)C=CC1=O`, 37%.
The same measure, in the same setting: under `O=C1CSC(c2ccccc2)N1c1ccc(-c2ccc(-n3c(-c4ccccc4)nc4ccccc4c3=O)cc2)cc1` (stereo not given) stands 5%; under `N#CC1OB(O)c2ccccc21` (stereo not given), -10%; under `O=C(NCCNCCNC(=O)c1cc(-c2ccccc2)nc2ccccc12)c1cc(-c2ccccc2)nc2ccccc12`, -1%.
On the same count and under the same terms, under `Brc1ccc(B2Nc3ccccc3N2)cc1` stands 19%.
On to `CCOP(=O)(OCC)/C(C#N)=C/c1cccc(Oc2ccccc2)c1`, for which the growth inhibition is -19%.
